According to the OligoGym collection:
Note: reference of the scale not given here.

These sequences were tested against PXDN (assay: pooled miR-30 sensor sort-seq; sequence = guide strand). Details: shRNA.
Sequence TTTTCCACTTTCTGTCACCTGA has a sensor-assay potency score (higher = more potent) of 0.0535. For TTCACAGTTCAGCTCTTCCGGG, the sensor-assay potency score (higher = more potent) was -0.633. TTGAGGTCGACCATCAAGCCAT was tested, and the sensor-assay potency score (higher = more potent) was -0.562. TTCCAGAACAAACTCTCTGAAG showed a sensor-assay potency score (higher = more potent) of -1.36. Sequence TTCAGCTTGAGCAGCTCCGTGG has a sensor-assay potency score (higher = more potent) of -0.881. Sequence TTGTAGTGGTAACTTGTTCCGT has a sensor-assay potency score (higher = more potent) of -0.383. In the case of TATAGCTCTGTCAACAGTCGCA, the sensor-assay potency score (higher = more potent) is reported as -0.0838. Sequence TATCTGATTAAAGTGCAGGTAT has a sensor-assay potency score (higher = more potent) of -0.445. For TGTAGTGGTAACTTGTTCCGTT, the sensor-assay potency score (higher = more potent) was 0.669. TTGAGTTTATAGCTCTGTCAAC gave a sensor-assay potency score (higher = more potent) of -1.24. TTCTATCTGATTAAAGTGCAGG was tested, and the sensor-assay potency score (higher = more potent) was -0.41.

The sequences below were run against PXN in the same assay as above. Details: shRNA.
TACAGCGTTCAGTTCCAGCAGC showed a sensor-assay potency score (higher = more potent) of -0.582. For TTCTCGTGGAACCCTTCGGGAC, the sensor-assay potency score (higher = more potent) was -1.59. TAGTTCTCCAGGATGGCCCGGG was tested, and the sensor-assay potency score (higher = more potent) was -0.505. With TAGAAATCTATCAAAGTCGGTA the sensor-assay potency score (higher = more potent) was 0.0963. AACATGTCGAAGTAGTCCTTGC showed a sensor-assay potency score (higher = more potent) of -0.89. Sequence TTCAGTTCCAGCAGCAGGCGGT has a sensor-assay potency score (higher = more potent) of -0.708. Sequence TTTCACAGTAGGGCTGTCCATC has a sensor-assay potency score (higher = more potent) of -0.695. Sequence TAGGCTTCTCTTTCGTCAGGGG has a sensor-assay potency score (higher = more potent) of 0.384. TCGTGCTCGAAGAAGCTGCCGT showed a sensor-assay potency score (higher = more potent) of -0.594. Sequence TTGTTGAGCTGCTTGAGGCAGA has a sensor-assay potency score (higher = more potent) of -0.264. TTGAGTTGGCCTCATCTGCAGG showed a sensor-assay potency score (higher = more potent) of -0.889. TTGCAGTAGTAGCAGCGCGGGG showed a sensor-assay potency score (higher = more potent) of -1.51.
